From PubChem BioAssay AID588342 (National Center for Advancing Translational Sciences (NCATS), 2011)
Out of some 360,000 compounds screened, about 25,000 (6.9%) were called active. Roughly 9% stayed inconclusive and do not appear here. Only a selection was taken, and actives are over-represented in it overall. Unmarked numbers belong to inactive results. Calls follow the shape of the dose curve; as a rule, active = well fitted inhibition curve with a large enough effect; inconclusive = small, poorly fitted or top-dose-only effect; inactive = flat fitted curve, though single readings scatter.

molecular target: Luciferin 4-monooxygenase (Photinus pyralis) (UniProt P08659); assay: qHTS profiling assay for firefly luciferase inhibitor/activator using purifed enzyme and Km concentrations of substrates (counterscreen for miR-21 project); conditions: purified FLuc, luminescence inhibition; series mostly up to 57.5 µM; activity change, negative = inhibition: at the top concentration; also: nearly all actives have a fitted effect of over 55% in size;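 as to activity change, negative = inhibition: plate controls were vehicle for no effect and reference inhibitor for full effect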
Outline: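 Biochemical qHTS of compounds, final roughly 60 µM downward over six points, against 10 nM purified firefly luciferase using Km concentrations of substrates (10 uM D-luciferin, 10 uM ATP) in Tris acetate pH 7.5 buffer; luminescence output.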
Potency is read from the fitted curve at half-maximal effect.

Luciferin 4-monooxygenase (Photinus pyralis), sequence (P08659 whole entry, looked up): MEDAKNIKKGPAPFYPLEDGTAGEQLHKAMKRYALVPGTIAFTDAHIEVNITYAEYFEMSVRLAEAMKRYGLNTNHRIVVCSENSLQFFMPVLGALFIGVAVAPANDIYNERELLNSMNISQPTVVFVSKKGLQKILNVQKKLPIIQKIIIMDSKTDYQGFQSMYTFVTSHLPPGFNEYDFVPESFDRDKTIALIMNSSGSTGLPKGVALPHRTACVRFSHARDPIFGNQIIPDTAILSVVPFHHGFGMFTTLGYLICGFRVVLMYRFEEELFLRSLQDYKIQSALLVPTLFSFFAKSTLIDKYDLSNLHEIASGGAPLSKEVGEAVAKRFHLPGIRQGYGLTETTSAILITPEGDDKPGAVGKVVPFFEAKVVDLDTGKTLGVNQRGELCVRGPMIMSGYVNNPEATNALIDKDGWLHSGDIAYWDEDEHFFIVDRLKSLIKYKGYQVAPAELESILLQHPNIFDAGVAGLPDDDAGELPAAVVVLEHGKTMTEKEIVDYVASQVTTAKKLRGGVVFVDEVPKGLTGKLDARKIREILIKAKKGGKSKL

Row | SMILES | activity change, negative = inhibition [%] | Potency
1 | O=[N+]([O-])c1cccc(C2=NCCS2)c1 | -8.97 | –
2 | Cc1ccc(CNC(=O)COc2ccc3c(c2)CCC3)cc1 | 3.72 | –
3 | Fc1cccc(-n2ncc3c2ncn2nc(-c4ccccc4Cl)nc32)c1 | -1.28 | –
4 | COc1ccccc1CCNC(=O)C1CCN(C(=O)/C=C/c2ccccc2)CC1 | – | 21.3 µM (active)
5 | CC(=O)c1ccc(NC(=O)c2ccc3c(Cl)c4c(nc3c2)CCCC4)cc1 | 3.57 | –
6 | Cc1nc2nc(SCC(=O)N(Cc3ccccc3)C(C)C)nn2c(C)c1Cc1ccccc1Cl | 1.64 | –
7 | Cc1nn(C(=O)c2ccoc2C)c(N)c1-c1ccccc1 | – | 10.7 µM (active)
8 | Cc1cc(C(=O)N/N=C/c2cc([N+](=O)[O-])cc(C)c2O)n[nH]1 | -0.645 | –
9 | O=C(NCCS(=O)(=O)N1CCN(c2ccc(F)cc2)CC1)c1ccccc1Br | -0.513 | –
10 | CC(C)c1ccc(C(=O)NCCCc2ccccc2)cc1 | – | 10.7 µM (active)
11 | Cc1cc(C(=O)OCC(=O)Nc2nccs2)c2ccccc2n1 | 1.32 | –
12 | O=C(CSc1nnc(-c2ccccc2O)o1)NC1CCCCC1 | 1.37 | –
13 | CCOc1ccc(NC(=O)Cn2cc(C(=O)c3ccc(C)cc3)c(=O)c3cc4c(cc32)OCCO4)cc1 | -1.33 | –
14 | COc1ccc(NC(=O)CSC2=Nc3ccccc3C3=NC(CC(=O)NCc4ccccc4OC)C(=O)N23)cc1Cl (stereo not given) | 4.79 | –
15 | Cc1ccc(-c2nnc(SCC(=O)N/N=C/c3cccs3)n2-c2ccc(C)cc2)cc1 | 2.81 | –
16 | Cc1ccc(CNC(=O)CSC2=Nc3ccccc3C3=NC(C)C(=O)N23)cc1 (stereo not given) | -7.16 | –
17 | CCOc1ccc(OCc2ccc(C(=O)N(C)c3ccccc3)o2)cc1 | -13.9 | –
18 | NS(=O)(=O)c1ccc(NC(=O)COC(=O)c2cc3ccccc3oc2=O)cc1 | -6.92 | –
19 | O=c1ccc2cc(S(=O)(=O)N3CCN(c4ccccc4)CC3)ccc2o1 | -0.908 | –
20 | O=C(OCC(=O)N1CCCC1)c1ccc(Cl)nc1 | 2.43 | –
21 | CC(C(=O)N(C)CC(=O)Nc1ccccc1C(F)(F)F)N1C(=O)c2ccccc2C1=O (stereo not given) | -1.6 | –
22 | Cn1c(=O)c2c(SCC(=O)NCC3CCCO3)nc(-c3ccccc3F)nc2n(C)c1=O (stereo not given) | 4.37 | –
23 | CCn1nccc1C(=O)Nc1ccc(Cl)c(Cl)c1 | – | 21.3 µM (active)
24 | O=C(Nc1cccn(Cc2ccccc2Cl)c1=O)NC1CCCCC1 | – | 21.3 µM (active)
25 | CCCc1ccc(C(=O)COC(=O)CN2C(=O)NC3(CCCCC3C)C2=O)cc1 (stereo not given) | – | 26.9 µM (active)

Row | SMILES | activity change, negative = inhibition [%] | Potency
26 | CCOc1ccc(CCNC(=O)c2ccc3c(c2)sc2nc(-c4ccc(F)cc4)cn23)cc1OCC | -8.52 | –
27 | O=C(CS(=O)(=O)c1cccc2nsnc12)N1CCN(c2cccc(Cl)c2)CC1 | -0.818 | –
28 | Cc1c(C(=O)NC2CCCCC2)oc2ccccc12 | – | 15.1 µM (active)
29 | CN1CCNC(=O)C1CC(=O)N1CC=C(c2ccc(F)cc2)CC1 (stereo not given) | -1.89 | –
30 | CN(C)c1ccc(-c2nnc(-c3cccnc3)o2)cc1 | – | 9.53 µM (active)
31 | CCCCN(C)CCCNC(=O)CN1N=C(c2ccc(OC)cc2)CCC1=O | 2.79 | –
32 | CCOc1ccc(C(=O)c2cn(Cc3ccccc3OC)c3ccc(F)cc3c2=O)cc1 | 0.01 | –
33 | CC(=O)Nc1cccc(-c2cnc3ccccc3n2)c1 | – | 12 µM (active)
34 | N/C(=N\OC(=O)/C=C/c1ccccc1)c1ccc(Br)cc1 | -17 | –
35 | COc1ccc(C(=O)NCc2ccc(Cl)cc2)cc1S(=O)(=O)N1CCCC1 | -5.91 | –
36 | CCOc1ccc(NC(=O)c2cc(C)nc3ccccc23)cc1 | -13.3 | –
37 | CCC(C)(C)NC(=O)CN(Cc1cccs1)C(=O)CNS(=O)(=O)c1ccc(F)cc1 | 0.549 | –
38 | O=C(COC(=O)CCC(=O)c1cccs1)NCc1ccco1 | 2.32 | –
39 | COc1ccc(CNC(=O)c2cc3c(=O)[nH]c4ccccc4c3s2)cc1 | 0.566 | –
40 | Cc1cc(C(=O)Nc2cccc(C(F)(F)F)c2)c2c(C)nn(-c3cccc(F)c3)c2n1 | -8.84 | –
41 | N#Cc1ccc(-c2cccs2)nc1SCc1ccc(Br)cc1 | -2.78 | –
42 | N#Cc1ccc(-c2nc3cc(C#N)c(C#N)cc3nc2-c2ccccc2)cc1C#N | 2.4 | –
43 | COc1ccc(C(=O)CC(=O)c2ccc(C)cc2)c(O)c1 | – | 21.3 µM (active)
44 | COc1ccc(-c2nnc3ccc(SCc4ccccc4)nn23)cc1 | 5.99 | –
45 | Cc1ccc(NC(=O)CSc2nc3ccccc3c3nc(CCn4cncc4C)nn23)cc1F | 3.74 | –
46 | CCc1noc(C)c1C(=O)N1CCN(S(=O)(=O)c2cccc(C(F)(F)F)c2)CC1 | 4.82 | –
47 | COc1ccc(/C=C(/NC(=O)c2ccco2)C(=O)Nc2ccc(C(C)=O)cc2)cc1 | -4.55 | –
48 | COc1cc(OC)c(C(=O)Nc2ccccc2-c2ccccc2)cc1OC | 4.62 | –
49 | O=C(NCCc1csc(-c2ccc(C(F)(F)F)cc2)n1)C(=O)Nc1ccc(F)c(Cl)c1 | 0.42 | –
50 | CCN(CC)c1ccc(/C=N/NC(=O)c2cnccn2)c(O)c1 | – | 9.53 µM (active)
